Assay [1] can be described thus: antimalarial activity against Dd2 strain (AID 2302;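 active = growth inhibition above 50% at the single 2 µM test dose, taken to imply half-maximal potency below 2 µM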;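 note: 0% = DMSO untreated growth and 100% = chloroquine plus artemisinin killed control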). As to conditions: P. falciparum Dd2 in RBCs, LDH growth readout, 72 h; at 2 µM; active compounds read high.
Assay [2] is described as follows: HepG2 cytotoxicity, primary screen, cytotoxicity control for P. falciparum antimalarial project, cell-based, ATP luminescence (AID 2303;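 active = inhibition above 50%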;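 note: 0% = DMSO wells and 100% = digitonin-killed cells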). Particulars: HepG2 viability, 24-48 h, at 10 µM, active compounds read high.
Assay [3] addresses L-lactate dehydrogenase (Plasmodium falciparum (isolate CDC / Honduras)) (UniProt Q27743). Description: PfLDH activity inhibition – cell lysate, 3D7 strain, counter-screen for P. falciparum growth inhibition project (AID 2304).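 Note: 0% = vehicle and 100% = reference inhibitor.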 As to conditions: P. falciparum 3D7 crude extract, LDH APAD/NBT absorbance; at 2 µM; active compounds read high.
Assay [4] can be described thus: inhibition of 3D7 malaria parasite growth – strain 3D7 (AID 2306).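 Note: 0% = DMSO wells and 100% = chloroquine plus artemisinin control wells.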 Particulars: P. falciparum 3D7 erythrocytic growth, LDH absorbance, 72 h; at 2 µM; active compounds read high.
The target in assay [5] is Calcium-dependent protein kinase 1 (Plasmodium falciparum (isolate 3D7)) (UniProt P62344). Kind of assay: PfCDPK1 kinase inhibitors, biochemical, TCAMS library (AID 1159585; cut-off not given, nearly all actives have IC50 up to about 0.98 µM;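 note: inhibitors leave more ATP so luminescence rises with inhibition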). Particulars: recombinant PfCDPK1, Kinase-Glo ATP depletion luminescence. (In general: Kinase-Glo measures the ATP left after a reaction by luminescence.)
Calcium-dependent protein kinase 1 (Plasmodium falciparum (isolate 3D7)), sequence (P62344 whole entry, looked up): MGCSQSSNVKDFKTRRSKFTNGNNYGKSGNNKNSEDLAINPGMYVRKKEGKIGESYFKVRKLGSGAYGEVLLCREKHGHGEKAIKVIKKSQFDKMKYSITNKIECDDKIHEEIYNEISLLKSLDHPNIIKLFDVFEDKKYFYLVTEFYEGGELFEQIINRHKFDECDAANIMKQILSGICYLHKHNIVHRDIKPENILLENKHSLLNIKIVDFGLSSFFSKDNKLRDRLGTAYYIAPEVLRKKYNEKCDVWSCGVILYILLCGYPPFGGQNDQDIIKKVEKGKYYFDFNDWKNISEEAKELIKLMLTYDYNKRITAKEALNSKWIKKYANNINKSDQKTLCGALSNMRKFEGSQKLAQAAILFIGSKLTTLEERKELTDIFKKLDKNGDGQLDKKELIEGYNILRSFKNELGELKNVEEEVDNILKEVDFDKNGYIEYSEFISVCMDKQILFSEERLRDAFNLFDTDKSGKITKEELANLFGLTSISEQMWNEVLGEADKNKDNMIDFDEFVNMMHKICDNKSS
The target in assay [6] is Plasmodium falciparum protein kinase 6 (PK6, PF3D7_1337100) (UniProt Q8IDW1). Kind of assay: PfPK6 kinase inhibitors, biochemical, TCAMS library (AID 1159586). Particulars: recombinant PfPK6, Kinase-Glo ATP depletion luminescence.
Plasmodium falciparum protein kinase 6 (PK6, PF3D7_1337100), sequence (Q8IDW1 1-305): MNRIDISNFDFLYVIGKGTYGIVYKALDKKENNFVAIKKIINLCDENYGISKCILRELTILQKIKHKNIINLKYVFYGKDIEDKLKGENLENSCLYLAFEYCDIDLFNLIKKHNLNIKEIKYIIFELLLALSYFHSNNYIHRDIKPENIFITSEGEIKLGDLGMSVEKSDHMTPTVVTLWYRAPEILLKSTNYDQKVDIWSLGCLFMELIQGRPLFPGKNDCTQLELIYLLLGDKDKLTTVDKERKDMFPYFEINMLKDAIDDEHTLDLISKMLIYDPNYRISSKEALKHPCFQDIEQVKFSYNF
Assay [7] concerns the target Protein kinase 7 (PK7), Plasmodium falciparum 3D7 (PF3D7_0213400) (UniProt Q7YTF7). Kind of assay: inhibition of Plasmodium PK7 catalytic activity – biochemical, TCAMS antimalarial set, Kinase-Glo luminescence (AID 1159587). Particulars: recombinant PfPK7, Kinase-Glo ATP depletion luminescence.
The target of assay [8] is Calcium-dependent protein kinase 4 (Plasmodium falciparum (isolate 3D7)) (UniProt Q8IBS5). Kind of assay: PfCDPK4 kinase inhibitors, biochemical, TCAMS library (AID 1159588; cut-off not given, nearly all actives have IC50 up to about 0.91 µM). Particulars: recombinant PfCDPK4, Kinase-Glo ATP depletion luminescence.
Calcium-dependent protein kinase 4 (Plasmodium falciparum (isolate 3D7)), sequence (Q8IBS5 whole entry, looked up): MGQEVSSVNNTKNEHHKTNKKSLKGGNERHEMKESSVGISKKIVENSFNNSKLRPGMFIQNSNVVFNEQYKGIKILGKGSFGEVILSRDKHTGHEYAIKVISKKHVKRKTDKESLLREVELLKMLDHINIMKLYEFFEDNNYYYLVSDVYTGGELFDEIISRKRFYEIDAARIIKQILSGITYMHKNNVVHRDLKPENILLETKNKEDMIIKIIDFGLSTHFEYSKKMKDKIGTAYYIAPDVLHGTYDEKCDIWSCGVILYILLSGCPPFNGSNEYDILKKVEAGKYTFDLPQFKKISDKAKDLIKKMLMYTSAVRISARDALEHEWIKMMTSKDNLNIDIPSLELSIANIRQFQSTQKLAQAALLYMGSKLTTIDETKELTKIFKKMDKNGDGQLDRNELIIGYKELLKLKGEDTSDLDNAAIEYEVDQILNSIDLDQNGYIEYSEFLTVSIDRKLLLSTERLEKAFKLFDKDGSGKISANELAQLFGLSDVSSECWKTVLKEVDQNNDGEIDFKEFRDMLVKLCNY

Molecules are shown by their SMILES. Unmarked numbers belong to inactive results. For some assays here: Entries with a potency or affinity are not part of this list. The source made the active and inactive calls. Unless noted, the rule behind the calls is not given here.

Protein kinase 7 (PK7), Plasmodium falciparum 3D7 (PF3D7_0213400), sequence (Q7YTF7 1-343): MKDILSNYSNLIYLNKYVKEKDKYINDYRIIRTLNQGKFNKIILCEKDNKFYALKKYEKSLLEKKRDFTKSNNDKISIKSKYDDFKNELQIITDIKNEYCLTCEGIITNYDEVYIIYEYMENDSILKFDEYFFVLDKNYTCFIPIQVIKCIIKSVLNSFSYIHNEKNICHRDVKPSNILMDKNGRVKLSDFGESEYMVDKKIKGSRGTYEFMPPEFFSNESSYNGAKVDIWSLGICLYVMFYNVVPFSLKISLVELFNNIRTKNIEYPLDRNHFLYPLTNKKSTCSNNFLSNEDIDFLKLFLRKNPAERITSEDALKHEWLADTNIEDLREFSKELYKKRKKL
L-lactate dehydrogenase (Plasmodium falciparum (isolate CDC / Honduras)), sequence (Q27743 whole entry, looked up): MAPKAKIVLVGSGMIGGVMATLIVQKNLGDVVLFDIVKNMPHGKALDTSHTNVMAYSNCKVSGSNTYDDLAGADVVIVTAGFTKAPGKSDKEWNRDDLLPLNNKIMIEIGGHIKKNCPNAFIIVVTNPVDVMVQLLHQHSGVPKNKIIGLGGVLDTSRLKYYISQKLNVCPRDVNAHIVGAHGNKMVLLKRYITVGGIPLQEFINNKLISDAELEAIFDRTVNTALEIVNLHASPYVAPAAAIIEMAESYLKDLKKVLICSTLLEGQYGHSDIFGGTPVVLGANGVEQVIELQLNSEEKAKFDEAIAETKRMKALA

In the case of `Cc1c(CNCCCNc2cc(=O)c3ccccc3[nH]2)sc(C(F)F)c1Br`, the growth inhibition in assay [1] is 29%; in assay [4] it was 98% (active). Besides, the inhibition in assay [2] is 0%; in assay [3] it was 5%. The result in assay [5], in assay [6], in assay [7] and in assay [8] was inactive.
Consider `O=C(Cc1cnc[nH]1)Nc1cccc(-c2cccc(-c3nc4ccccc4[nH]3)c2)c1`, for which the growth inhibition was 60% (active) in assay [1] and 97% (active) in assay [4]. In addition, the inhibition in assay [2] was 24%; in assay [3] it was -2%. The outcome in assay [5], in assay [6], in assay [7] and in assay [8] was inactive.
On to `CCNc1cc(C(=O)N[C@@H](Cc2ccccc2)[C@H](O)CNC2C3CC4CC(C3)CC2C4)cc(N2CCCCS2(=O)=O)c1` (some centres not stated), for which the growth inhibition in assay [1] was 96% (active); in assay [4], 97% (active). Besides, the results for the inhibition in assay [2] and in assay [3] were -2% and 6%, respectively. The result in assay [5], in assay [6], in assay [7] and in assay [8] was inactive.
With `CCCCOc1ccc(-n2c(Nc3ccccc3)nc3cc(S(N)(=O)=O)ccc32)cc1`, the growth inhibition is 72% (active) in assay [1] and 90% (active) in assay [4]. Also, the inhibition was 0% in assay [2] and -6% in assay [3]. Moreover, the result in assay [5], in assay [6], in assay [7] and in assay [8] was inactive.
With `CN(C)CCOc1ccc2c(c1)CN(C)CC2c1ccccc1` (configuration not stated), the growth inhibition in assay [1] was -1%; in assay [4] it was 91% (active). For the same molecule, the results for the inhibition in assay [2] and in assay [3] were 15% and -2%, respectively. The outcome in assay [5], in assay [6], in assay [7] and in assay [8] was inactive.
With `Cc1cccc2[nH]c(-c3ccc(-c4ccc(CN5CCN(C6CCN(C)CC6)CC5)cc4)cc3)nc12`, the growth inhibition in assay [1] and in assay [4] was 100% (active) in each case. Further, the inhibition is 99% (active) in assay [2] and -5% in assay [3]. Besides, the outcome in assay [5], in assay [6], in assay [7] and in assay [8] was inactive.
As to `COc1cc2c(cc1S(=O)(=O)c1ccc(OCc3ccc(Cl)cc3)cc1)CCN(Cc1ccc(NC(C)=O)s1)CC2`, the growth inhibition is -3% in assay [1] and 89% (active) in assay [4]. The inhibition in assay [2] was 3%; in assay [3], -2%. Moreover, the outcome in assay [5], in assay [6], in assay [7] and in assay [8] was inactive.
On to `COc1ccc(CN2CCC(NCc3cccc(C(F)(F)F)c3)CC2)cc1`, for which the growth inhibition was 8% in assay [1] and 99% (active) in assay [4]. The inhibition in assay [2] was 6%; in assay [3], 0%. The outcome in assay [5], in assay [6], in assay [7] and in assay [8] was inactive.
As to `COc1ccc(-c2ccc(NC(=O)c3ccc(C#N)cc3)cc2)cc1CN1CCNCC1`, the growth inhibition in assay [1] is 42%; in assay [4], 96% (active). Further, the figures for the inhibition in assay [2] and in assay [3] were 23% and 0%, respectively. Further, the outcome in assay [5], in assay [6], in assay [7] and in assay [8] was inactive.
Turning to `CC1(C)N=C(N)N=C(N)N1OCC1CCCCC1`, the growth inhibition in assay [1] was 97% (active); in assay [4] it was 94% (active). The inhibition in assay [2] is 67% (active); in assay [3], 4%. In addition, the result in assay [5], in assay [6], in assay [7] and in assay [8] was inactive.
Consider `Cc1cccc2[nH]c(-c3ccc(-c4ccc(CN5CCN(C6CCN(C)CC6)CC5)cc4)s3)nc12`, for which the growth inhibition in assay [1] and in assay [4] was 101% (active) throughout. Further, the results for the inhibition in assay [2] and in assay [3] were 97% (active) and -4%, respectively. The result in assay [5], in assay [6], in assay [7] and in assay [8] was inactive.
Consider `O=C(C=Cc1ccc(Cl)c(Cl)c1)NCCCCCN1CCCC(CCCNC(=O)/C=C/c2ccccc2)C1` (configuration not stated), for which the growth inhibition in assay [1] is 12%; in assay [4], 98% (active). The inhibition in assay [2] was 92% (active); in assay [3], -4%. In addition, the result in assay [5], in assay [6], in assay [7] and in assay [8] was inactive.
On to `Cc1cc(Cl)ccc1OC(C)C(=O)N1CCc2ccccc21` (configuration not stated), for which the results for the growth inhibition in assay [1] and in assay [4] were 78% (active) and 94% (active), respectively. In addition, the inhibition was 8% in assay [2] and -2% in assay [3]. The result in assay [5], in assay [6], in assay [7] and in assay [8] was inactive.
As to `O=C(N[C@@H](CC1CCCCC1)C(=O)NC1CCCc2ccccc21)c1ccc(O)c(-c2cccc(C(F)(F)F)c2)c1` (some centres not stated), the growth inhibition was 99% (active) in assay [1] and 100% (active) in assay [4]. Moreover, the results for the inhibition in assay [2] and in assay [3] were -4% and 5%, respectively. The outcome in assay [5], in assay [6], in assay [7] and in assay [8] was inactive.
Consider `COc1cc(Cc2c(C)nc3nc(N)nc(N)c3c2C)c(Br)c(OC)c1OC`, for which the growth inhibition in assay [1] is -2%; in assay [4] it was 93% (active). Further, the values for the inhibition in assay [2] and in assay [3] were 44% and 0%, respectively. Besides, the outcome in assay [5], in assay [6], in assay [7] and in assay [8] was inactive.
For the molecule `Cc1ccc(NC(=O)N2CCC(n3c(-c4ccccc4)nc4cccnc43)CC2)cc1F`, the growth inhibition in assay [1] is 85% (active); in assay [4] it was 96% (active). The results for the inhibition in assay [2] and in assay [3] were 23% and 2%, respectively. Further, the result in assay [5], in assay [6], in assay [7] and in assay [8] was inactive.
As to `CCNC(=O)N1CCc2ccc(Oc3nc(NCc4ccccc4OC)ncc3C)cc2CC1`, the figures for the growth inhibition in assay [1] and in assay [4] were 76% (active) and 83% (active), respectively. Besides, the inhibition in assay [2] and in assay [3] was -9% each time. Besides, the outcome in assay [5], in assay [6], in assay [7] and in assay [8] was inactive.
Consider `O=C(NCCN1CCCCC1)c1cc2cc(-c3ccccc3)ccc2n1S(=O)(=O)c1ccccc1`, for which the growth inhibition in assay [1] is -1%; in assay [4], 90% (active). The inhibition is 15% in assay [2] and 2% in assay [3]. Besides, the result in assay [5], in assay [6], in assay [7] and in assay [8] was inactive.
Regarding `OC1CCC(Nc2ccc3ncc(-c4ccc5ccccc5c4)n3n2)CC1` (configuration not stated), the results for the growth inhibition in assay [1] and in assay [4] were 94% (active) and 95% (active), respectively. The values for the inhibition in assay [2] and in assay [3] were 52% (active) and 3%, respectively. The outcome in assay [5], in assay [6], in assay [7] and in assay [8] was inactive.

The term inhibition denotes the relative decrease from the control value, in per cent.

(Values after PubChem BioAssay.)
